The values that follow come from PubChem BioAssay (NCI).

Test systems include NCI-H23 lung; NCI-H226 lung; HOP-62 NSCLC; NCI-H460 lung; HOP-92 NSCLC; NCI-H522 lung; A549/ATCC NSCLC; 786-0 renal; COLO 205 colon; DU-145 prostate; K-562 leukemia; MALME-3M melanoma; MDA-MB-231 breast; RXF 393 renal; SF-268 CNS; SF-295 CNS; SF-539 CNS; UACC-257 melanoma; M14 melanoma.
What all share (test): NCI-60 one-dose screen, 48 h (100 = growth as untreated, 0 = no growth, -100 = all killed)
Holding throughout (details): 10 µM

Compounds without any hit were thinned out: in the full panel of roughly 83,000, 20% have a hit.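 A percent growth of 40 corresponds to 60% growth inhibition; 0 means no net growth; -100 means all cells died. Active threshold: below 10.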 A number with no mark means an inactive call. Active and inactive are the calls of the source.

For `CC(C)(C)OC(=O)N1CCc2c(sc3ncnc(N/N=C/c4ccccc4Br)c23)C1`, the growth is 74% with NCI-H23 lung; 78% in the assay with NCI-H226 lung; 85.8% with HOP-62 NSCLC; 49.2% in the assay with NCI-H460 lung; 80.8% in the assay on HOP-92 NSCLC; 68.2% with NCI-H522 lung. Besides, the growth was 68.1% in the assay on A549/ATCC NSCLC; 69.2% in the assay with 786-0 renal; 27.6% in the assay with COLO 205 colon; 91.9% with DU-145 prostate; 15.9% in the assay with K-562 leukemia; 90.4% in the assay on MALME-3M melanoma. The growth in the assay on MDA-MB-231 breast was 81.3%; in the assay with RXF 393 renal it was 81.8%; in the assay on SF-268 CNS it was 87.8%; with SF-295 CNS, 89.5%; with SF-539 CNS it was 80.6%; in the assay with UACC-257 melanoma, 82.6%. Moreover, the growth in the assay on M14 melanoma was 83.3%.
`Cc1c(Cl)cccc1NC(=O)CN1CCOCC1`: the growth is 95.9% in the assay on NCI-H23 lung; 106% in the assay on NCI-H226 lung; 93% in the assay on HOP-62 NSCLC; 100% in the assay with NCI-H460 lung; 118% with HOP-92 NSCLC; 75.1% with NCI-H522 lung. The growth was 106% in the assay with A549/ATCC NSCLC; 99.7% in the assay on 786-0 renal; 108% in the assay on COLO 205 colon; 102% in the assay with DU-145 prostate; 91.6% in the assay with K-562 leukemia; 92.6% with MALME-3M melanoma. Moreover, the growth was 106% with MDA-MB-231 breast; 117% with RXF 393 renal; 97.1% in the assay with SF-268 CNS; 99.3% with SF-295 CNS; 106% in the assay with SF-539 CNS; 108% with UACC-257 melanoma. In addition, the growth with M14 melanoma is 94.9%.
`O=C1/C=C/[C@@H](O)[C@@H]2C[C@@H](O)C[C@H]2/C=C/CCC[C@@H](C(F)(F)F)O1`: the growth is 81.4% in the assay with NCI-H23 lung; 59.9% in the assay with NCI-H226 lung; 99.3% in the assay on HOP-62 NSCLC; 104% in the assay on NCI-H460 lung; 99.4% with HOP-92 NSCLC; 88% in the assay on NCI-H522 lung. For the same compound, the growth in the assay with A549/ATCC NSCLC was 99.3%; with 786-0 renal it was 92.6%; with COLO 205 colon, 22%; in the assay with DU-145 prostate, 119%; in the assay on K-562 leukemia it was 92%; in the assay with MALME-3M melanoma it was 65%. Also, the growth was 96.7% with MDA-MB-231 breast; 42.7% in the assay with RXF 393 renal; 93.9% with SF-268 CNS; 97.2% in the assay with SF-295 CNS; 105% in the assay on SF-539 CNS; 51.8% in the assay on UACC-257 melanoma. For the same compound, the growth in the assay with M14 melanoma was 112%.
Take `COc1ccc(/C(C#N)=C/c2ccccc2OC)cc1`: the growth with NCI-H23 lung was 41.7%; with NCI-H226 lung, 64.8%; with HOP-62 NSCLC, 44.7%; in the assay on NCI-H460 lung, 20.9%; in the assay with HOP-92 NSCLC it was 74.4%; in the assay on NCI-H522 lung it was 5.02% (active). Moreover, the growth in the assay on A549/ATCC NSCLC was 36.2%; with 786-0 renal, 52.4%; in the assay with COLO 205 colon, 14.2%; with DU-145 prostate, 68.1%; in the assay with K-562 leukemia it was 21%; in the assay on MALME-3M melanoma, 19.9%. For the same compound, the growth in the assay on MDA-MB-231 breast is 56.2%; in the assay on RXF 393 renal, 25.5%; with SF-268 CNS, 60.7%; in the assay with SF-295 CNS, 22.9%; in the assay with SF-539 CNS, 42.2%; in the assay on UACC-257 melanoma, 47.8%. Further, in the assay with M14 melanoma, the growth was 20.7%.
As to `CCOC(=O)C1=CSC2=NC3=C(CCC/C3=C\c3ccc(Cl)cc3)C(c3ccc(Cl)cc3)N12` (configuration not stated), the growth with NCI-H23 lung is 83.8%; with NCI-H226 lung, 92.2%; in the assay on HOP-62 NSCLC, 115%; in the assay with NCI-H460 lung, 102%; with HOP-92 NSCLC, 96.2%; with NCI-H522 lung, 93.5%. Also, the growth in the assay on A549/ATCC NSCLC was 96.5%; in the assay with 786-0 renal it was 101%; with COLO 205 colon it was 105%; with DU-145 prostate it was 92.7%; with K-562 leukemia it was 92.7%; in the assay with MALME-3M melanoma, 103%. In addition, the growth in the assay with MDA-MB-231 breast was 94.5%; in the assay with RXF 393 renal, 78.8%; in the assay with SF-268 CNS, 90.8%; in the assay with SF-295 CNS, 104%; in the assay with SF-539 CNS, 103%; in the assay on UACC-257 melanoma, 85.7%. Also, in the assay with M14 melanoma, the growth was 92.5%.
With `COc1cc(-c2nn(-c3cccc(NC(=O)NCCNS(=O)(=O)c4ccc(Cl)cc4)c3)cc2-c2ccncc2)ccc1Cl`, the growth in the assay with NCI-H23 lung is 12.4%; with NCI-H226 lung it was 27.3%; with HOP-62 NSCLC, 32.9%; in the assay on NCI-H460 lung it was 1.86% (active); in the assay on HOP-92 NSCLC, -3.88% (active); with NCI-H522 lung it was 7.66% (active). Further, the growth was 13.3% with A549/ATCC NSCLC; 6.74% (active) with 786-0 renal; -64.2% (active) in the assay with COLO 205 colon; 11.5% with DU-145 prostate; 2.85% (active) in the assay with K-562 leukemia; 10.9% in the assay on MALME-3M melanoma. The growth was -2.68% (active) with MDA-MB-231 breast; -13.6% (active) in the assay with RXF 393 renal; 13.1% in the assay with SF-268 CNS; -44.8% (active) in the assay with SF-295 CNS; -38.5% (active) in the assay with SF-539 CNS; 33% in the assay with UACC-257 melanoma. Also, the growth in the assay on M14 melanoma is -24.7% (active).
On to `C=CCN(CC=C)C(=O)[C@H](CC)[C@@H]1CC[C@@H](C)[C@@H]([C@H](C)[C@@H](O)[C@@H](C)C(=O)[C@H](CC)C2O[C@]3(C=CC(=O)[C@]4(CC[C@@](C)([C@H]5CC[C@](O)(CC)[C@H](C)O5)O4)O3)[C@H](C)C[C@@H]2C)O1` (some centres not stated), for which the growth in the assay on NCI-H23 lung was 18.6%; in the assay on NCI-H226 lung, 13.8%; with HOP-62 NSCLC, 31.4%; with NCI-H460 lung it was 15.2%; in the assay on HOP-92 NSCLC, -8.35% (active); in the assay with NCI-H522 lung it was 11.6%. For the same compound, the growth in the assay with A549/ATCC NSCLC was 24.1%; in the assay on 786-0 renal it was 44.3%; in the assay on COLO 205 colon it was 1.18% (active); in the assay with DU-145 prostate, 74.8%; in the assay with K-562 leukemia, 18.7%; in the assay on MALME-3M melanoma, -25.1% (active). Besides, the growth with MDA-MB-231 breast is 23.1%; in the assay with RXF 393 renal, 21.4%; with SF-268 CNS, 58.9%; with SF-295 CNS, 5.69% (active); in the assay with SF-539 CNS, 53.2%; in the assay on UACC-257 melanoma, 20.6%. Further, the growth with M14 melanoma was 17.3%.
With `O=C(CCCCC(=O)Oc1c(Cl)cc(Cl)cc1[N+](=O)[O-])Oc1c(Cl)cc(Cl)cc1[N+](=O)[O-]`, the growth with NCI-H23 lung was 96.5%; in the assay with NCI-H226 lung, 106%; in the assay on HOP-62 NSCLC, 102%; in the assay with NCI-H460 lung, 106%; in the assay with HOP-92 NSCLC, 118%; in the assay on NCI-H522 lung it was 89.5%. The growth in the assay with A549/ATCC NSCLC is 103%; in the assay with 786-0 renal, 101%; in the assay on COLO 205 colon, 121%; in the assay with DU-145 prostate, 106%; in the assay with K-562 leukemia, 85.9%; in the assay with MALME-3M melanoma, 98.8%. In addition, the growth in the assay with MDA-MB-231 breast is 106%; in the assay on RXF 393 renal, 120%; in the assay with SF-268 CNS it was 96.3%; with SF-295 CNS, 97.2%; in the assay on SF-539 CNS, 100%; in the assay on UACC-257 melanoma it was 99.5%. Moreover, in the assay on M14 melanoma, the growth was 103%.
